Screen size: about 5,500 compounds; about 2,000 (36%) were called active. Roughly 18% stayed inconclusive and do not appear here. No stated cut-off is given here; in the data, active means normalized growth mostly below about 0.91 (no sharp cut-off); inconclusive means no clear call, values can overlap the other calls; inactive means mostly above about 0.92. The list shows a part of the results.
Assay: chemical genetic growth profiling, strain panel (AID 1159580);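 further: tested at 20 µM; growth read once vehicle control cultures reached saturation at 30 °C; 1 = growth at the plate median or of vehicle wells; lower values mean less growth of the strain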
Settings: growth OD

Measured: normalized growth

S=P(N1CC1)(N1CC1)N1CC1
inactive: S. cerevisiae deletion strains, locus YKL009W, strain mrt4, hits give low values 0.99 | S. cerevisiae deletion strains, locus YKL068W, hits give low values 1.01 | S. cerevisiae deletion strains, locus YKL085W, strain MDH1 (second series), hits give low values 0.997 | S. cerevisiae deletion strains, locus YKL085W, strain MDH1, hits give low values 0.997 | S. cerevisiae deletion strains, locus YKL160W, strain elf1, hits give low values 1.01 | S. cerevisiae deletion strains, locus YKL190W, strain CNB1, hits give low values 1 | S. cerevisiae deletion strains, locus YKR001C, strain vps1, hits give low values 0.994 | S. cerevisiae deletion strains, locus YKR026C, strain gcn3, hits give low values 0.976 | S. cerevisiae deletion strains, locus YKR091W, strain srl3, hits give low values 1 | S. cerevisiae deletion strains, locus YLL001W, strain dnm1, hits give low values 1 | S. cerevisiae deletion strains, locus YLL026W, hits give low values 1 | S. cerevisiae deletion strains, locus YLL041C, strain sdh2, hits give low values 1.01 | S. cerevisiae deletion strains, locus YLR027C, strain aat2, hits give low values 1.01 | S. cerevisiae deletion strains, locus YLR039C, strain RIC1, hits give low values 1.03 | S. cerevisiae deletion strains, locus YLR058C, strain SHM2, hits give low values 1.01 | S. cerevisiae deletion strains, locus YLR102C, strain apc9, hits give low values 1.01 | S. cerevisiae deletion strains, locus YLR113W, strain HOG1, hits give low values 0.995 | S. cerevisiae deletion strains, locus YLR221C, strain rsa3, hits give low values 0.996 | S. cerevisiae deletion strains, locus YLR258W, strain gsy2, hits give low values 1.01 | S. cerevisiae deletion strains, locus YLR262C, strain YPT6 (second series), hits give low values 1.02 | S. cerevisiae deletion strains, locus YLR262C, strain YPT6, hits give low values 1.02 | S. cerevisiae deletion strains, locus YLR268W, strain sec22, hits give low values 0.989 | S. cerevisiae deletion strains, locus YLR320W, strain mms22, hits give low values 0.994 | S. cerevisiae deletion strains, locus YLR330W, strain CHS5, hits give low values 1.01 | S. cerevisiae deletion strains, locus YLR342W, strain FKS1 (second series), hits give low values 1.03 | S. cerevisiae deletion strains, locus YLR342W, strain FKS1, hits give low values 1.01 | S. cerevisiae deletion strains, locus YLR357W, strain rsc2, hits give low values 1.03 | S. cerevisiae deletion strains, locus YLR370C, strain arc18, hits give low values 1.01 | S. cerevisiae deletion strains, locus YLR371W, strain rom2, hits give low values 1.01 | S. cerevisiae deletion strains, locus YLR384C, strain iki3, hits give low values 0.994 | S. cerevisiae deletion strains, locus YLR418C, strain cdc73, hits give low values 0.977 | S. cerevisiae deletion strains, locus YML016C, strain PPZ1, hits give low values 1 | S. cerevisiae deletion strains, locus YML032C, strain rad52, hits give low values 1 | S. cerevisiae deletion strains, locus YML120C, strain ndi1, hits give low values 1.01 | S. cerevisiae deletion strains, locus YML124C, strain tub3, hits give low values 1 | S. cerevisiae deletion strains, locus YMR058W, strain fet3, hits give low values 1.02 | S. cerevisiae deletion strains, locus YMR078C, strain ctf18, hits give low values 1 | S. cerevisiae deletion strains, locus YMR125W, strain sto1, hits give low values 1 | S. cerevisiae deletion strains, locus YMR129W, hits give low values 1.01 | S. cerevisiae deletion strains, locus YMR205C, strain PFK2, hits give low values 1.01 | S. cerevisiae deletion strains, locus YMR223W, strain ubp8, hits give low values 1 | S. cerevisiae deletion strains, locus YMR231W, strain pep5, hits give low values 0.993 | S. cerevisiae deletion strains, locus YMR263W, strain SAP30, hits give low values 1.02 | S. cerevisiae deletion strains, locus YMR307W, strain GAS1, hits give low values 1.04 | S. cerevisiae deletion strains, locus YNL067W, strain RPL9B, hits give low values 1.01 | S. cerevisiae deletion strains, locus YNL071W, strain lat1, hits give low values 1.02 | S. cerevisiae deletion strains, locus YNL128W, strain TEP1, hits give low values 1.01 | S. cerevisiae deletion strains, locus YNL153C, strain GIM3, hits give low values 0.997 | S. cerevisiae deletion strains, locus YNL183C, strain NPR1, hits give low values 0.932 | S. cerevisiae deletion strains, locus YNL209W, strain ssb2, hits give low values 1.02 | S. cerevisiae deletion strains, locus YNL233W, strain BNI4, hits give low values 0.998 | S. cerevisiae deletion strains, locus YNL248C, strain rpa49, hits give low values 0.999 | S. cerevisiae deletion strains, locus YNL250W, strain rad50, hits give low values 0.995 | S. cerevisiae deletion strains, locus YNL271C, strain bni1, hits give low values 1.01 | S. cerevisiae deletion strains, locus YNL298W, strain CLA4, hits give low values 1.02 | S. cerevisiae deletion strains, locus YNL307C, strain MCK1, hits give low values 1.01 | S. cerevisiae deletion strains, locus YNL322C, strain KRE1 (second series), hits give low values 1.01 | S. cerevisiae deletion strains, locus YNL322C, strain KRE1, hits give low values 1.01 | S. cerevisiae deletion strains, locus YNR049C, strain mso1, hits give low values 1.01 | S. cerevisiae deletion strains, locus YNR052C, strain pop2, hits give low values 1 | S. cerevisiae deletion strains, locus YOL006C, strain TOP1, hits give low values 1.04 | S. cerevisiae deletion strains, locus YOL012C, strain htz1 0.982 | S. cerevisiae deletion strains, locus YOL147C, strain pex11, hits give low values 1.04 | S. cerevisiae deletion strains, locus YOR001W, strain rrp6, hits give low values 1.01 | S. cerevisiae deletion strains, locus YOR061W, strain CKA2, hits give low values 1.01 | S. cerevisiae deletion strains, locus YOR069W, strain VPS5, hits give low values 0.992 | S. cerevisiae deletion strains, locus YOR070C, strain gyp1, hits give low values 1.01 | S. cerevisiae deletion strains, locus YOR080W, strain dia2, hits give low values 1 | S. cerevisiae deletion strains, locus YOR083W, strain WHI5, hits give low values 0.997 | S. cerevisiae deletion strains, locus YOR106W, strain vam3, hits give low values 0.997 | S. cerevisiae deletion strains, locus YOR136W, strain idh2, hits give low values 1 | S. cerevisiae deletion strains, locus YOR144C, strain elg1, hits give low values 1.01 | S. cerevisiae deletion strains, locus YOR184W, strain ser1, hits give low values 1.01 | S. cerevisiae deletion strains, locus YOR231W, strain MKK1, hits give low values 1 | S. cerevisiae deletion strains, locus YOR265W, strain rbl2, hits give low values 1.01 | S. cerevisiae deletion strains, locus YOR270C, strain vph1, hits give low values 1.01 | S. cerevisiae deletion strains, locus YOR290C, strain snf2, hits give low values 1.01 | S. cerevisiae deletion strains, locus YOR316C, strain cot1, hits give low values 1 | S. cerevisiae deletion strains, locus YPL051W, strain arl3, hits give low values 1.01 | S. cerevisiae deletion strains, locus YPL055C, strain LGE1, hits give low values 0.989 | S. cerevisiae deletion strains, locus YPL078C, strain atp4, hits give low values 1.01 | S. cerevisiae deletion strains, locus YPL106C, strain sse1, hits give low values 1.02 | S. cerevisiae deletion strains, locus YPL240C, strain hsp82, hits give low values 0.996 | S. cerevisiae deletion strains, locus YPL241C, strain CIN2, hits give low values 0.991 | S. cerevisiae deletion strains, locus YPL256C, strain CLN2, hits give low values 0.991 | S. cerevisiae deletion strains, locus YPR119W, strain clb2, hits give low values 1.01 | S. cerevisiae deletion strains, locus YPR141C, strain kar3, hits give low values 0.996 | S. cerevisiae deletion strains, locus YPR163C, strain tif3, hits give low values 1 | S. cerevisiae deletion strains, locus YPR167C, strain met16, hits give low values 0.992 | S. cerevisiae deletion strains, strain wtn01, hits give low values 0.983 | S. cerevisiae strains, strain wild type, hits give low values 1.01

Reference: PubChem BioAssay AID1159580 (chemical genetic matrix, 2015)
